Screening results (PubChem)
15-hLO inh = 15-hLO (ALOX15) enzyme inhibition. purified 15hLO-1, xylenol orange hydroperoxide absorbance. Potency, µM (top dose mostly 57.1 µM), for the others: at the top dose activity change, negative = inhibition, hits mostly inhibitors. 74,000 tested, 1.4% active. AID 887; further: potency means the concentration at half of the fitted maximal effect; on the % scale 0 is the no-effect control and ±100 the full control effect; nearly all actives have a fitted effect of over 55% in size
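Purified human 15hLO-1 (40 nM) in 25 mM Hepes pH 7.5, 0.01% Triton X-100, preincubated 15 min RT with compound, then 50 uM arachidonic acid for 6 min. Hydroperoxide read by ferrous/xylenol orange, 30 min; 573/405 nm absorbance ratio gave progress.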
ERK AVP block = vasopressin-driven ERK pathway inhibition. HEK293-V1b, vasopressin-stimulated pERK AlphaScreen. AID 995. Potency, µM (doses to about 57.5 µM), for inactives: at the highest dose activity, negative = inhibition, usual class: inhibitors. 72,000 tested, 0.99% active; further: potency means the concentration at half of the fitted maximal effect; on the % scale 0 is the no-effect control and ±100 the full control effect; nearly all actives have a fitted effect of over 55% in size
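HEK293 cells stably expressing V1b receptor, seeded overnight in 1% FBS, were treated with compounds for 30 min at 37C, then stimulated 5 min with 25 nM vasopressin; phospho-ERK read by AlphaScreen SureFire after lysis.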
Tau fil binding = binders of human tau filaments. P10636. recombinant tau filaments, thioflavin S fluorescence, 15 h; filaments grown with octadecylsulfate alongside compound. Potency, µM (series often up to 57.1 µM), for the others: at the highest dose activity change, negative = inhibition. 71,000 tested, 2% active. AID 596;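 further: potency means the concentration at half of the fitted maximal effect; on the % scale 0 is the no-effect control and ±100 the full control effect; actives lower thioflavin S fluorescence by blocking filaments or displacing dye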
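His-tagged recombinant human tau (exons 2, 3, 10; 1 uM final) fibrillized with 30 uM sodium octadecylsulfate, 15 h at 37 C, in pH 7.4 HEPES buffer with 10 uM thioflavine S and 5 mM DTT. Reduced ThS fluorescence (450/510 nm) marks activity.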
FLuc inh = firefly luciferase inhibition. P08659. purified firefly luciferase, luminescence, 8 min. Potency, µM (doses to about 57.1 µM), for inactives: top-dose activity change, negative = inhibition, usual class: inhibitors. 72,000 tested, 2.2% active. AID 411; further: potency means the concentration at half of the fitted maximal effect; on the % scale 0 is the no-effect control and ±100 the full control effect; nearly all actives have a fitted effect of over 40% in size
Target sequence (P08659 whole entry, looked up): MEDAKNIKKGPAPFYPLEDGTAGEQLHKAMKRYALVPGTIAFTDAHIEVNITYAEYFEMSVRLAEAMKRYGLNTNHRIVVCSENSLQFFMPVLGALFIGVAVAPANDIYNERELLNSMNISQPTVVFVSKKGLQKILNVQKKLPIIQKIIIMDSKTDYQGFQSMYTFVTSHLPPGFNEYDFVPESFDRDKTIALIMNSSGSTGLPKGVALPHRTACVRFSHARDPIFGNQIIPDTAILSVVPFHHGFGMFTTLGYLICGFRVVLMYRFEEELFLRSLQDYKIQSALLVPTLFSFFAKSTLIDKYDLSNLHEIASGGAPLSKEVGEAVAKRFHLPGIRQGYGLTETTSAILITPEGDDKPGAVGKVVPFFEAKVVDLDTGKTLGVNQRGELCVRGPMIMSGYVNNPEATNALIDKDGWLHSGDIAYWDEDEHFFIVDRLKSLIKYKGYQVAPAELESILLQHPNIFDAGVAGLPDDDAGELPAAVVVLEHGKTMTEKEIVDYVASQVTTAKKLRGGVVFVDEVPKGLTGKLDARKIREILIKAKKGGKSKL
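Compounds were tested as concentration series (qHTS) against purified P. pyralis luciferase with luciferin and 10 uM ATP in 50 mM imidazole pH 7.2, 50 mM KCl, 7 mM MgCl2, 0.01% Tween 20, 0.05% BSA. Luminescence was read after 8 min at ambient temperature.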
Bst PK mod = pyruvate kinase (B. stearothermophilus) modulation; purified pyruvate kinase, luminescence ATP production; ribose 5-phosphate activator present at AC10; Potency, µM; 51,000 tested, 1.2% active; AID 361; in the data active means potency below about 11 µM; inconclusive means mostly about 12 µM to 25 µM;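 the screen sought inhibitors and activators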;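 further: potency means the concentration at half of the fitted maximal effect; scaled between full activation by ribose 5 phosphate and full inhibition by luteolin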
Hsp90 Hop PPI = changes Hsp90-Hop TPR2A binding signal, up or down. Potency, µM (series often up to 57 µM), without a hit: top-dose activity change, negative = inhibition. 71,000 tested, 0.44% active. AlphaScreen TPR2A-His6 binding biotin-Hsp90 C-terminal peptide; active means well fitted curve in either direction with a large enough effect; inconclusive means small, poorly fitted or top-dose-only effect, or another doubt; further: potency means the concentration at half of the fitted maximal effect; on the % scale 0 is the no-effect control and ±100 the full control effect
Hsp90 TPR2A CRC = confirmation and counter-screen of Hsp90 TPR2A co-chaperone interaction disrupters; shares compounds with Hsp90 Hop PPI; AlphaScreen TPR2A-His6 / biotin-Hsp90 peptide binding; activity, negative = inhibition, % at 40 µM or 46 µM, hits read low; 45 tested, 100% active; AID 632;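 active means compound lowering the Hsp90 and TPR2A binding signal, whether or not the linker counterscreen also flagged it as an artifact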
* marks the source's active call; other numbers are inactive results; i = inactive; ? = inconclusive; nt = no result given; + = active, no number; ! = not confirmed by another sample; [ ] = remark or other dose. Only some compounds are listed: those with a hit (about 6.1% of all), similar ones and a draw of the others. Unless noted, the call rests on the fitted dose curve; in most records, active means well fitted curve in the direction sought with a large enough effect; inconclusive means small, poorly fitted or top-dose-only effect, or another doubt; inactive means no such curve, though single readings can be large; an effect the other way counts as inactive or inconclusive.

SMILES	15-hLO inh	ERK AVP block	Tau fil binding	FLuc inh	Bst PK mod	Hsp90 Hop PPI	others
Cc1c(O)ccc2c3c(c(=O)oc12)CCC(C)C3 (stereo not given)	-26%	-21%	42%	-2%	i	-4%
OB(O)c1ccc(B(O)O)cc1	7%	-2%	nt	nt	nt	nt
CN1CCN(c2ncc3nc(-c4ccccc4)c(=O)n(-c4ccccc4)c3n2)CC1	-7%	-3%	5%	1%[11.4 µM]	nt	2%
CC#C[C@]1(O)CC[C@H]2[C@@H]3CCC4=CC(=O)CCC4=C3[C@H](c3ccc(N(C)C)cc3)C[C@@]21C	10µM*	13µM*	32µM*	0%	nt	?
O=C(O)[C@@H](O)[C@@H](O)[C@@H](O)[C@@H](O)c1nc2ccccc2s1	-9%[11.4 µM]	9%[11.5 µM]	-3%[11.4 µM]	-7%[11.4 µM]	nt	-6%[11 µM]
CCN(CC)c1ccc2c(Cl)c(Br)c(=O)oc2c1	?	5%	i	-3%	i	25µM*
O=C(Nc1cccc(-c2nc3cccnc3s2)c1)c1ccco1	-3%	16%	13%	20µM*	?	-3%
C=CCNc1nc(-c2ccc(O)c(C(N)=O)c2)cs1	nt	nt	nt	-1%[25.5 µM]	>11	nt
CC1=C(/C=C\C(=O)O)C(C)(C)CCC1	-1%[11.4 µM]	13%[11.5 µM]	4%[11.4 µM]	1%[11.4 µM]	nt	0%[11 µM]
CCOC(=O)CCN1C(=O)[C@H]2[C@H]3[C@H](O)[C@H](O)C/C(=N/OCC(C)C)[C@H]3CC[C@@H]2C1=O	1%[11.4 µM]	6%[11.5 µM]	nt	2%[11.4 µM]	nt	nt
COc1ccccc1N1CCN(c2nc3ccccc3nc2C(C#N)C(=O)OC(C)C)CC1 (stereo not given)	-8%	?	7.9µM*	4%	>57	?
O=CNc1ncn[nH]1	-7%[11.4 µM]	-2%[11.5 µM]	-1%[11.4 µM]	4%[11.4 µM]	nt	-1%[11 µM]
NS(=O)(=O)c1cc(C(=O)O)c(O)c2ccccc12	6%[11.4 µM]	-8%[11.5 µM]	4%[11.4 µM]	3%[11.4 µM]	nt	0%[11 µM]
O=C(c1cccc(F)c1)N1CCC2(CC1)CN(c1ccccn1)C2	-2%	-9%	7%	-2%[11.4 µM]	nt	-1%
CCCCc1c(C)nn(-c2nnc3c4ccccc4n(CC)c3n2)c1C	39%	20µM*	2µM*	-6%	>57	-12%
O=C(O)c1cc(Cl)cc(Cl)c1	-2%	12%	18%	nt	nt	2%
O=C(Nc1nc(-c2cc3ccccc3oc2=O)cs1)c1ccco1	-7%	nt	128%	-5%	nt	9%
N#Cc1nc(Cc2cccc3ccccc23)oc1NCCN1CCCCC1	29%	-18%	26%	7.9µM*	6.3*	7.9µM*	Hsp90 TPR2A CRC=-23
O=C(Cc1ccccc1)Nc1cccc(N2CCCC2)c1	-5%	-23%	25µM*	-6%	>57	-18%
CCCCCCn1c(-c2ccco2)nc2oc3cc(OC)ccc3c(=O)c2c1=O	-26%	-22%	3.2µM*	0%	>57	-2%
COC(=O)c1cc(-c2ccc3c(c2)OCO3)nc2ccccc12	-13%	59%	38%	-17%	nt	25µM*
COc1ccc(C2=Nn3c(nnc3-c3ccccn3)SC2)cc1OC	nt	nt	nt	0%[25.5 µM]	>26	nt
Cc1ccc(OCC(=O)Nc2cccc(C)n2)c(C)c1	0%	24%	6%	16µM*	nt	9%
Cc1cc(C)nc(Nc2nc(=O)c3ccccc3s2)n1	7.9µM*	-23%	33%	-5%	nt	-3%
Cc1cc2ncn(C3CC(=O)N(Cc4ccccc4)C3=O)c2cc1C (stereo not given)	11%	32µM*	3%	-8%	>57	-8%
SMILES	15-hLO inh	ERK AVP block	Tau fil binding	FLuc inh	Bst PK mod	Hsp90 Hop PPI	others
COc1ccccc1-c1nc(N(C)Cc2ccco2)c2ccccc2n1	-22%	-29%	7.9µM*	-1%[2.29 µM]	nt	-5%
c1ccc(Nc2ccccc2)cc1	1%	-7%	-5%	nt	nt	2%
CCOc1cc(S(=O)(=O)NC2CCCCCC2)ccc1F	-8%	9%	-23%	-1%	>57	1%
CCNc1ncc2nc(CCc3ccccc3)c(=O)n(C)c2n1	25µM*	?	418%	-12%[11.4 µM]	nt	9%
CCOc1ccc(/C=C/C(=O)c2cccs2)cc1	-3%[25.6 µM]	20%	nt	nt	nt	nt
CC1CCC2(OC1)OC1CC3C4CC[C@@H]5CC(O)CC[C@@]5(C)C4CC(=O)[C@]3(C)C1C2C (stereo not given in full)	4%	6%	nt	nt	nt	nt
COC(=O)c1ccc(NC(=O)C2CCCN2S(=O)(=O)c2ccc(C)cc2)cc1 (stereo not given)	-3%	25µM*	4%	0%	nt	0%
Cc1nnc(NC(=O)c2sc3ccccc3c2Cl)s1	8%	3%	-4%	2µM*	2.1*	-1%
COC(=O)Cc1cc(=O)n(-c2nc3ccccc3[nH]2)[nH]1	37%	-23%	-11%	-1%	>57	7.9µM*	Hsp90 TPR2A CRC=-100*[alpha-screen platform artifact]
C=C(C)C1CCC(C)=C1COC(=O)Nc1ccccc1 (stereo not given)	6.3µM*	nt	nt	nt	nt	nt
COc1ccccc1-n1cc(C(=O)NCC(=O)N2CCN(c3ccccc3)CC2)c2ccccc2c1=O	6%	22%	3%	2µM*	3.7*	-5%
COc1ccc(OC)c(S(=O)(=O)Nc2ccc(O)c3ccccc23)c1	25µM*	-13%	25µM*	-5%	>57	-11%
COc1ncc2nc(-c3cccs3)c(=O)n(-c3ccccc3)c2n1	1%	8%	124%	1%[11.4 µM]	nt	-3%
COc1ccccc1-c1nn2c(-c3ccco3)nnc2s1	nt	nt	nt	-26%[25.5 µM]	8.2*	nt
CCCCCCc1c(O)c2ccccc2[nH]c1=O	1%	0%	-17%	-3%	>57	2%
COc1ccc2[nH]cc(CCNc3ncncc3-c3ccc(N(C)C)cc3)c2c1	-2%	?	25µM*	-4%[2.29 µM]	nt	?
O=c1c(-c2cc(F)cc(F)c2)nc2cncnc2n1Cc1ccccc1	11%	?	32µM*	0%[11.4 µM]	nt	-5%
CCCc1nc2c(=O)n(C)c(=O)nc-2n(C)n1	nt	nt	nt	nt	nt	nt	Hsp90 TPR2A CRC=+
COc1cccc(-c2cc(C(=O)Nc3cccc(O)c3)no2)c1	-15%	23%	48%	3.2µM*	5.6*	?
COC(=O)c1ccc2c(c1)SC1=C(CCCC1=O)N2	16µM*	?	16µM*	-17%	>57	-9%
CN1CCc2c(sc3c2C(=O)NC(c2ccccn2)N3)C1 (stereo not given)	14%	-21%	i	-2%	i	16µM*	Hsp90 TPR2A CRC=-81*[alpha-screen platform artifact]
